The source of these data is PubChem BioAssay (NCI).

Test systems include SK-MEL-2 melanoma; EKVX NSCLC; SN12C renal; UO-31 renal; TK-10 renal; ACHN renal; CAKI-1 renal; A498 renal; CCRF-CEM leukemia; MOLT-4 leukemia.
Holding throughout (experiment): NCI-60 one-dose screen, 48 h (100 = growth as untreated, 0 = no growth, -100 = all killed)
Holding throughout (conditions): 10 µM unless noted

Structures are written as SMILES. Compounds without any hit were thinned out: in the full panel of roughly 83,000, 20% have a hit.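 Negative percent growth values reflect cell death: -40 means 40% of the cells present at the start died, and -100 means all died.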 Values without a mark were called inactive. The source made the active and inactive calls. The calls were made as follows: active = growth percent below 10; inactive = the rest.

As to `COc1cccc(-c2nn(-c3ccccc3)cc2-c2ccnc(NCCCNS(=O)(=O)c3ccc(Br)cc3)c2)c1`, the growth with SK-MEL-2 melanoma was 50.9%; in the test on EKVX NSCLC it was 66%; in the test on SN12C renal, 57.1%; in the test on UO-31 renal it was 21.6%; with TK-10 renal, 55.7%; in the test on ACHN renal, 48.3%. The growth is 51.1% in the test with CAKI-1 renal, 41.4% in the test with A498 renal, 32.1% in the test with CCRF-CEM leukemia and 23.5% in the test with MOLT-4 leukemia.
Turning to `COc1ccc(-c2cc(-c3c(C)oc4cc5occc5c(OC)c4c3=O)nc(N)c2C#N)cc1OC`, the growth with SK-MEL-2 melanoma is 60.7%; in the test with EKVX NSCLC, 92.8%; in the test on SN12C renal it was 77.6%; with UO-31 renal, 45.2%; with TK-10 renal, 77.1%; in the test with ACHN renal, 65.6%. Also, the growth is 38.9% in the test with CAKI-1 renal, 23.7% with A498 renal, 43.8% with CCRF-CEM leukemia and 30.9% in the test with MOLT-4 leukemia.
With `COc1cc(-c2cc3ncccc3c3[nH]c(=O)c4cccnc4c23)cc(OC)c1OC`, the growth was 44.6% with SK-MEL-2 melanoma; 33.2% in the test on EKVX NSCLC; 42.7% with SN12C renal; 36.2% in the test with UO-31 renal; 52.2% in the test on TK-10 renal; 46.7% with ACHN renal. Moreover, the growth was 28.4% with CAKI-1 renal, -18.1% (active) in the test on A498 renal, 13.1% in the test with CCRF-CEM leukemia and 31.6% in the test with MOLT-4 leukemia.
In the case of `CCC1C(=O)COC1=O` (stereo not given), the growth in the test on SK-MEL-2 melanoma was 87%; in the test with EKVX NSCLC it was 95.5%; in the test on SN12C renal, 104%; in the test with UO-31 renal, 95.7%; in the test on TK-10 renal it was 90.5%; in the test on ACHN renal, 103%. Further, the growth is 92.4% in the test on CAKI-1 renal, 91.4% with A498 renal, 85.4% in the test on CCRF-CEM leukemia and 92.9% in the test with MOLT-4 leukemia.
Take `COC(=O)C(Cc1ccccc1)n1cc(COc2nc(Cl)nc(Nc3ccc(Cl)cc3)n2)nn1` (stereo not given): the growth is 97.2% with SK-MEL-2 melanoma; 95.4% in the test with EKVX NSCLC; 96.5% in the test on SN12C renal; 72.6% with UO-31 renal; 104% with TK-10 renal; 102% in the test with ACHN renal. In addition, the growth in the test on CAKI-1 renal is 92.1%; in the test on A498 renal, 61.6%; with CCRF-CEM leukemia, 96.5%; in the test on MOLT-4 leukemia, 91.3%.
Consider `COC(=O)[C@]12CC[C@@H](C)[C@H](C)[C@@H]1C1=CC(=O)[C@@H]3[C@@]4(C)C[C@@H](OC(C)=O)[C@H](OC(C)=O)[C@@](C)(COC(C)=O)[C@@H]4C(=O)C[C@@]3(C)[C@]1(C)CC2`, for which the growth in the test on SK-MEL-2 melanoma is 75.6%; with EKVX NSCLC it was 57.8%; in the test on SN12C renal, 57.1%; with UO-31 renal, 42.5%; with TK-10 renal it was 74%; in the test with ACHN renal, 31.8%. Further, the growth was 30.5% in the test with CAKI-1 renal, 53% in the test with A498 renal, 17% in the test on CCRF-CEM leukemia and 4.9% (active) in the test with MOLT-4 leukemia.
On to `CN1CCN(c2nc(-c3csc(-c4cccs4)n3)cc3ccccc23)CC1`, for which the growth is 39.7% in the test with SK-MEL-2 melanoma; 68.3% with EKVX NSCLC; 71% with SN12C renal; 59.8% in the test with UO-31 renal; 79% in the test with TK-10 renal; 31.4% in the test with ACHN renal. In addition, the growth with CAKI-1 renal is 39.6%; in the test on A498 renal it was 10.5%; in the test on CCRF-CEM leukemia it was 30.7%; in the test with MOLT-4 leukemia, 9.46% (active).
As for `COc1cccc(-c2nn(-c3ccccc3)cc2-c2ccnc(NCCNS(=O)(=O)c3ccc(Cl)cc3)c2)c1`, the growth was 13.4% with SK-MEL-2 melanoma; 32.1% in the test on EKVX NSCLC; 33.9% in the test with SN12C renal; 15.8% in the test on UO-31 renal; 41.5% in the test on TK-10 renal; 26.6% in the test on ACHN renal. The growth was 32.2% in the test with CAKI-1 renal, 45.9% in the test on A498 renal, 15.3% in the test on CCRF-CEM leukemia and 1.18% (active) in the test on MOLT-4 leukemia.
As for `COC(=O)[C@]12CC[C@@H](C)[C@H](C)[C@@H]1C1=CC[C@@H]3[C@@](C)(CC#N)C4=C(C[C@@]3(C)[C@]1(C)CC2)OC[C@]4(C)C=O`, the growth with SK-MEL-2 melanoma is -40.2% (active); in the test with EKVX NSCLC, -11.8% (active); in the test with SN12C renal, 1.64% (active); in the test on UO-31 renal, 6.25% (active); with TK-10 renal it was 3.82% (active); in the test with ACHN renal, 7.19% (active). In addition, the growth with CAKI-1 renal is 9.24% (active); with A498 renal, -91.7% (active); in the test on CCRF-CEM leukemia, 1.66% (active); in the test on MOLT-4 leukemia, 2.4% (active).
For `Cn1nc(-c2ccccc2)c2c(-c3ccccc3)onc2c1=O`, the growth in the test on SK-MEL-2 melanoma is 40.1%; with EKVX NSCLC, 54.2%; in the test with SN12C renal, 45.4%; in the test on UO-31 renal, 39.6%; in the test on TK-10 renal it was 53%; in the test with ACHN renal, 58.4%. The growth in the test on CAKI-1 renal was 36.5%; with A498 renal it was 24.6%; in the test on CCRF-CEM leukemia, 20.9%; with MOLT-4 leukemia it was 42.8%.
As to `C[C@@H](Oc1ccc(C(=O)NS(=O)(=O)C(C)(C)C)cc1C(F)(F)F)c1ccc(Oc2ccccc2)cn1`, the growth in the test with SK-MEL-2 melanoma is 38.2%; in the test with EKVX NSCLC, 65%; with SN12C renal, 61.2%; in the test with UO-31 renal, 58.8%; in the test on TK-10 renal it was 79.1%; with ACHN renal, 61.8%. Besides, the growth with CAKI-1 renal is 38.8%; with A498 renal, -0.737% (active); with CCRF-CEM leukemia, 25.9%; with MOLT-4 leukemia, 57.3%.
Turning to `COc1cc(-c2cc3ncccc3c3nc(OCCN(C)C)c4cccnc4c23)cc(OC)c1OC`, the growth with SK-MEL-2 melanoma is 19.8%; with EKVX NSCLC, 32.8%; in the test with SN12C renal, 2.68% (active); in the test with UO-31 renal, -70% (active); with TK-10 renal, -82.7% (active); in the test on ACHN renal, -74.5% (active). In addition, the growth in the test with CAKI-1 renal was -37.3% (active); with A498 renal, -72.6% (active); in the test with CCRF-CEM leukemia, 14.5%; with MOLT-4 leukemia, 2.03% (active).
With `COc1ccc(/C=C/C(=O)c2ccc([N+](=O)[O-])cc2)cc1`, the growth in the test with SK-MEL-2 melanoma was 98.9%; in the test with EKVX NSCLC, 128%; with SN12C renal, 102%; in the test on UO-31 renal it was 89.9%; in the test with TK-10 renal it was 101%; in the test with ACHN renal, 108%. In addition, the growth was 123% in the test with CAKI-1 renal, 107% in the test on A498 renal, 85.3% in the test with CCRF-CEM leukemia and 86.3% with MOLT-4 leukemia.
